Bioassay records deposited in PubChem by National Center for Advancing Translational Sciences (NCATS).
Sampled rows, rich in hits. Any-hit rate of the full collection: about 5.6%.
PKM2 act: qHTS Assay for Activators of Human Muscle isoform 2 Pyruvate Kinase; Pyruvate kinase PKM (Homo sapiens), P14618; purified PKM2, Kinase-Glo ATP luminescence, activation; response scale: 0% is enzyme alone, no compound; Potency, µM (series often up to 57.5 µM), inactives show top-dose activation, hits mostly activators; hit rate 0.34% among 260,000; AID 1631, 2009; note: potency is the fitted concentration of half-maximal effect; nearly all actives have a fitted effect of over 55% in size
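Purified hPK-M2 (>95% pure) converted ADP (0.1 mM final) to ATP with 0.5 mM PEP in 50 mM imidazole pH7.2, KCl, MgCl2, Tween 20, BSA; 1 h at room temperature. ATP detected by Kinase-Glo luminescence.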
CtBP-E1A blk: qHTS Assay for Inhibitors of the CtBP/E1A Interaction; AlphaScreen GST-E1A/His-CtBP binding, 1536-well; active compounds read low; activity change, % (test concentration not listed); hit rate 0.49% among 340,000; AID 651724, 2012; in the data active = activity change below about -65%; inconclusive = mostly about -30% to -63%
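GST-E1A and His-tagged CtBP (125 nM each as 5X stock) were preincubated with pin-transferred compound for 2 h at 37 °C in the dark, then glutathione donor and nickel acceptor beads were added for 1 h before AlphaScreen reading.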
Six1-Eya2 inh: qHTS Assay for Inhibitors of the Six1/Eya2 Interaction. Homeobox protein SIX1 (Homo sapiens) + Protein phosphatase EYA2 (Homo sapiens), …. AlphaScreen GST-Six1/His-Eya2 binding, biochemical; active compounds read low. activity change, % (test concentration not listed). hit rate 0.56% among 360,000. AID 651725, 2012; in the data active = activity change below about -65%; inconclusive = mostly about -30% to -63%
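Homogeneous AlphaScreen proximity assay pairing GST-Six1 with His-tagged Eya2 (added as 5X mix: 250 nM and 500 nM) in 50 mM Tris pH 8.0, 300 mM NaCl, 1 mM TCEP. Glutathione donor and nickel acceptor beads; 1 h, 37 °C, dark.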
RORg inh: qHTS for inhibitors of ROR gamma transcriptional activity; Potency, µM (top dose mostly 53.6 µM), without a hit: at the top dose activity change, negative = inhibition, most hits filed as inhibitors; Nuclear receptor ROR-gamma (Mus musculus), P51450; hit rate 5.4% among 310,000; Drosophila S2 Gal4-RORgamma UAS-luciferase reporter, 20 h; note: potency is the fitted concentration of half-maximal effect; nearly all actives have a fitted effect of over 60% in size
Target sequence (P51450 whole entry, looked up, the tested form may be a part): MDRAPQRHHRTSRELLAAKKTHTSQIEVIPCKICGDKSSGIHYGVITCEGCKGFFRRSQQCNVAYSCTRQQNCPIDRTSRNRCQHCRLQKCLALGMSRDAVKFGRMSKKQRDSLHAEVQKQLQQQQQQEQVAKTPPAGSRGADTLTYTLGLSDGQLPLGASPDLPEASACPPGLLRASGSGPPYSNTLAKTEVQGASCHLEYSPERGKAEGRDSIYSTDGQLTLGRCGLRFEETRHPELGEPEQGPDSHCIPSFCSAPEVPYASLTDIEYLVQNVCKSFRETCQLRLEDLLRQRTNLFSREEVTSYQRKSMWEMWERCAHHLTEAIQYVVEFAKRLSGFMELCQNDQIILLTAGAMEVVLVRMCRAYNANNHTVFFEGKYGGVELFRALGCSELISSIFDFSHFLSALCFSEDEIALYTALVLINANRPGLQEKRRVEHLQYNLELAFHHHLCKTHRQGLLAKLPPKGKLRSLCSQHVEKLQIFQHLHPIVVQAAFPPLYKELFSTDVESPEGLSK
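In this cell-based reporter format, copper sulfate (700 uM final) drives Gal4–ROR gamma fusion expression from a metallothionein promoter in Drosophila Schneider cells; compounds preincubated 1 hr, reporter read after 20 hr at ambient temperature.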
Gal4-VP16 FLuc: VP16 counterscreen qHTS for inhibitors of ROR gamma transcriptional activity. hit rate 3.5% among 310,000. AID 2546, 2010. Drosophila S2 Gal4-VP16 UAS-luciferase, luminescence, 20 h. Potency, µM (doses to about 53.6 µM), for the others: top-dose activity, negative = inhibition, actives largely listed as inhibitors;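 note: Gal4-VP16 expression switched on by copper sulfate through the metallothionein promoter; potency is the fitted concentration of half-maximal effect; nearly all actives have a fitted effect of over 50% in size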
Active calls of the source: *; u = inconclusive; x = no result shown. Unless noted, calls come from the whole dose curve; as a rule, active = well fitted curve in the direction sought with a large enough effect; inconclusive = small, poorly fitted or top-dose-only effect, or another doubt; inactive = no such curve, though single readings can be large; an effect the other way counts as inactive or inconclusive. % is set by controls: 0 for no effect and ±100 for the full control effect.

SMILES	PKM2 act	CtBP-E1A blk	Six1-Eya2 inh	RORg inh	Gal4-VP16 FLuc
COCCNC(=O)c1cn(C)c2ccc(S(=O)(=O)N3CCCCC3)cc2c1=O	x	x	3	-8%	3%
CCOC(=O)c1c(NC(=O)CSc2nc3ccccc3o2)sc(C(C)=O)c1C	-2%	2	-8	13µM*	u
Cn1cnc([N+](=O)[O-])c1S(=O)(=O)c1cccc(Cl)c1	4%	1	2	2.8µM*	5µM*
COc1ccc(-c2cn3c(C)c(C(=O)N4CCCc5ccccc54)sc3n2)cc1	x	-27	-4	x	x
CC(C)NC(=O)c1cc(C2CCCCN2S(=O)(=O)c2ccccc2)on1 (stereo unspecified)	x	0	-4	x	x
Cc1cc(N)n2ncc(-c3ccccc3)c2n1	-16%	2	-22	10%	1%
CCOc1cc(Cl)c(S(=O)(=O)NCc2cccnc2)cc1Cl	0%	1	1	u	2%
Cc1ccc(C2C(C#N)=C(N)Oc3n[nH]c(-c4cccs4)c32)s1 (stereo unspecified)	-6%	0	-7	10µM*	-22%
CC(C)(C)C1CCC(=NNc2ncc(C(F)(F)F)cc2Cl)CC1 (stereo unspecified)	14%	5	-3	28µM*	11µM*
O=C(Nc1ccc(F)cc1)OCCOc1ccc(Br)cc1	-12%	x	15	-11%	-16%
Cc1ccc(S(=O)(=O)NCCSc2ncccn2)cc1	-8%	2	3	-18%	2%
CCOc1ccc(Br)cc1/C(C)=N\NC1=NCCN1	-1%	4	3	-33%	7.9µM*
CCOC(=O)c1ccccc1N/C=C/C(=O)c1ccccc1	x	3	5	x	x
Cc1nc2ccccc2c2ncccc12	x	-10	-2	-9%	-4%
Cc1cccc(-n2c(Cn3nc(C)c([N+](=O)[O-])c3C)n[nH]c2=S)c1	-8%	0	0	11µM*	-5%
COc1ccccc1NC(=S)NCc1ccc2c(c1)OCO2	0%	2	-1	18µM*	u
CN(C)S(=O)(=O)c1ccc(C(=O)Nc2nnc(-c3ccco3)o2)cc1	0%	-14	-6	1µM*	3.2µM*
C/C(CC(=O)NC1CCCCC1)=N\NC(=O)c1ccc(Br)cc1	-1%	-5	4	13µM*	11µM*
O=C(/C=C/c1ccccc1Cl)OCC(=O)N1CCCC1	x	8	10	x	x
Cc1ccc(N2C(N)=C(C#N)C(c3cc(CN4CCOCC4)cs3)C3=C2CC(C)(C)CC3=O)cc1 (stereo unspecified)	0%	-15	25	0%	29%
COC(=O)c1ccc(NC(=S)NC2CCc3ccccc32)cc1 (stereo unspecified)	0%	-1	4	7.9µM*	u
CC(C)N(Cc1ccccc1)C(=S)Nc1ccc(F)cc1	1%	2	1	-44%	-1%
Cc1cccc(C)c1NC(=S)NCCc1ccccn1	-5%	-3	-1	1.4µM*	2.8µM*
CCn1c(-c2cc(-c3ccccc3OC)nc3ccccc23)n[nH]c1=S	-14%	0	0	7.9µM*	-3%
N#CCCN1CCN(Cc2cc(-c3ccccc3)ccc2O)CC1	-2%	-9	-12	16%	4%
SMILES	PKM2 act	CtBP-E1A blk	Six1-Eya2 inh	RORg inh	Gal4-VP16 FLuc
Cc1ccc([N+](=O)[O-])c2cccnc12	-1%	-3	-10	-14%	3%
Cc1nnc2sc(SCC(=O)Nc3cccc(Cl)c3)nn2c1=O	10%	-93*	u	-23%	-7%
CCOC(=O)N/N=C/c1ccc(F)cc1	-23%	0	0	-3%	3%
COc1ccccc1NC(=O)c1ccccc1NC(=O)c1ccccn1	x	-8	-3	x	x
O=c1oc2ccccc2c(O)c1Sc1c(O)c2ccccc2oc1=O	x	-83*	-74*	x	x
COC(=O)Cc1ccc(NC(=O)c2ccc3c(c2)C(=O)N(Cc2cccnc2)C3=O)cc1	2%	-24	-6	15%	u
O=C1C2C3C=CC(C4CC34)C2C(=O)N1/N=C/c1ccc([N+](=O)[O-])o1 (stereo unspecified)	0%	0	103	13µM*	10µM*
O=c1c2ccccc2nc2c3ccccc3c(NCCN3CCOCC3)nn12	4%	x	x	13µM*	20µM*
CCC(=O)N/C(N)=N/c1nc(C)c2cc(C)c(C)cc2n1	-6%	-4	2	1µM*	3%
Cn1cnc(S(=O)(=O)N2CCCCC2c2cc(C(=O)Nc3ccc(F)c(Cl)c3)no2)c1 (stereo unspecified)	x	1	5	x	x
Cc1ccc(C(=O)NCC2CCCO2)cc1[N+](=O)[O-] (stereo unspecified)	5%	-3	8	23%	5%
O=C(NNC(=O)C1CC2CCC1C2)c1sc2ccccc2c1Cl (stereo unspecified)	-1%	-5	-9	u	u
O=C(Nc1ccccn1)c1ccc2ccccc2c1O	-4%	5	-19	u	13µM*
Cc1ccsc1/C=N/Nc1ccc(C(=O)O)cc1	x	x	1	1.1µM*	0.22µM*
N#Cc1ccc(C(=O)NC(=S)NC2CCCCC2)cc1	x	-9	-14	x	x
CCOC(=O)c1c(NC(=O)CNCC(O)CO)sc(C)c1C (stereo unspecified)	3%	-1	1	-2%	8%
O=C(CSc1ccc(-c2ccco2)nn1)N1CCCC1	-6%	-7	6	1%	0%
Cc1ccc(C)n1-c1sc2c(c1C(=O)O)CCCC2	1%	-1	-17	-4%	u
CCOC(=O)c1sc(NC(=O)CSc2n[nH]c(-c3ccccc3)n2)c(C#N)c1C	-10%	-11	-11	1.3µM*	5.6µM*
S=c1[nH]nc(C2CCCCC2)n1/N=C/c1ccc(Br)cc1	x	3	-1	1.4µM*	u
O=C(NC(=S)N1CCCCCC1)c1ccccc1	0%	3	2	1.4µM*	1.8µM*
CCOC(=O)N1CCN(C(=O)c2cc(COc3ccc4ncccc4c3)on2)CC1	0%	-4	-11	u	7.1µM*
Cc1ccccc1NC(=S)N(Cc1cccnc1)Cc1ccccc1Cl	9%	-8	-2	2.2µM*	-16%
CCc1ccc(/C=N/NC(=O)c2cc(C3CC3)nc3ccccc23)s1	4%	-2	0	1.3µM*	1.8µM*
